# Substitutions are numbered along the chain they refer to. In all, about 24,000 sequences were measured (“enrichment r”: median about 0.99, highest 2% from about 3.7 on). The sample as a whole holds a higher share of the highest values than the screen did.
# T1: UNK ZnF1-3 (human, UniProt Q9C0B0 31-174)
# T1 sequence: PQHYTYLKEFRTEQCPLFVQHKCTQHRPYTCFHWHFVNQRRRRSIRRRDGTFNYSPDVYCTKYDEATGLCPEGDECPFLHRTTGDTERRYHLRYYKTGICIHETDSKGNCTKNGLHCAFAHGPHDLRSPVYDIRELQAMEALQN
# B1: 83126405_83126525_1642_CDS_ENSMUSG00000058881_ENSMUST00000071233|mouse|control|control (ssRNA)
# RNA: GGGAGUUCUACAGUCCGACGAUCCCGGGGAUCAAGGUGGCCAGAAAGCAUGGGGUCCCCAGGUACACUGGCCCUCUUCCUCGGGGGAGCUUGGGUAGCCGGAGCAUCCUGUUCACGCUUGCGUUUUUCCUGGCUCACCAGUAUCAACAGAGGAUUGAGCAUCA
# B2: chr7:54825262:54825263:-_ENSG00000132432_ENST00000352861|hu_hu|hu_hu_hu_mus_False|18_38 (ssRNA)
# RNA: GGGAGUUCUACAGUCCGACGAUCCUGCCGGCUGGGCUCCACAAACUGCAUUACCUGAUCCAUGUUUGUUGGAUGGCGGAUUGAGAGCGUAGAGACAACGUAGCACUGAGAGAACCGGAUGGAGGCCAACCGGAAGCUGGCAACCAACAGAGGAUUGAGCAUCA
# B3: chr2:42543136:42543137:+_ENSG00000143924_ENST00000318522|hu_mus|FALSE|FALSE (ssRNA)
# RNA: GGGAGUUCUACAGUCCGACGAUCAUCUACUGAGUAGCGCAUCACAGACAGCUGCUCAUUGCCAUCCGUGUGGAUUGACACCAGAUCUCUUGUUUCUGCAUCCAGAACAAACCACCUGCCUGAGUGCGUUCCAAUGGCUACCACCAACAGAGGAUUGAGCAUCA
# B4: chr19:8913615:8913616:-_ENSMUSG00000071658_ENSMUST00000096259|mus_hu|mus_mus_mus_hu_False|48_78 (ssRNA)
# RNA: GGGAGUUCUACAGUCCGACGAUCAGGGUACCAAAACCUUCUGCCUGAAAUGGGUGCCCCACCCUGCAGGGAGUUGCAGCUGAAAGUAUCCGUAGCAGAAGCAGUGACUAUACGAAAGGAGGCCCCUGGGGAGGGCCAGGCCAGCAACAGAGGAUUGAGCAUCA
# B5: chr12:8945443:8945444:+_ENSMUSG00000020585_ENSMUST00000020909|mus_mus|motif|central (ssRNA)
# RNA: GGGAGUUCUACAGUCCGACGAUCUGGAAACGUACAAAUGAGAAGCAUGCAACCAUCAUCUUCCACAGUCAAGUCAAACUGCGGUUUCUCUCUCUCUCCUGUUUCAUAGAGCUGGAAACUGCAGGUGUUAUACCCAACCUAUUCCAACAGAGGAUUGAGCAUCA
# B6: 117863777_117864697_1263_CDS_ENSMUSG00000017715_ENSMUST00000132676|mouse|control|control (ssRNA)
# RNA: GGGAGUUCUACAGUCCGACGAUCGCGGUCCUGGCGGUUGGUGAAGUAUGAGUCACUCAGGUUUGCACCACUCAGGAUGACGUUGUUGUCAAAGAGGUACACCUUGAUGUGCUGGAGGCCGAUGGUCUCAUUGAAGCGCUCAGGCAACAGAGGAUUGAGCAUCA
# B7: 53565353_53565853_12282_CDS_ENSG00000086758_ENST00000262854|human|control|control (ssRNA)
# RNA: GGGAGUUCUACAGUCCGACGAUCCCCAUCAGCAAGGUGGGUCGUGGACUGCCGUAGGAUCUGGUUUAACACAGUGCGGUGAGUCUCUGCAAAGCGAAGGAACUUCUGUGUGUCAGGGGGCAGGCUUGAGGAGAUGUGCAUAGACAACAGAGGAUUGAGCAUCA
# B8: chr6:41757443:41757444:+_ENSG00000214736_ENST00000398881|hu_mus|hu_hu_hu_mus_False|28_38 (ssRNA)
# RNA: GGGAGUUCUACAGUCCGACGAUCGAACCGUGCAGAGGCAACAUCUCAGCCGACACUGGGGGAUGGGGGGGCAGUGGGGGGGGGUUCAGGCAAGGAGAAGAAAAGUGCCCAUCUGAACACUCAGGUAGGAUCUUGUGGUCACAGCAACAGAGGAUUGAGCAUCA
# B9: chr6:41757443:41757444:+_ENSG00000214736_ENST00000398881|hu_mus|hu_hu_hu_mus_False|1_68 (ssRNA)
# RNA: GGGAGUUCUACAGUCCGACGAUCGAACCGUGCAGAGGCAACAUCUCAGCCGACACUGGGGGAUGGGGGAACAAAAGGGGGGGGUUCAGGCAAGGAGAGGGAGUCAACUUCAGCUGCCACUCAGGUAGGAUCUUGUGGGGCACACAACAGAGGAUUGAGCAUCA
# B10: chr6:41757443:41757444:+_ENSG00000214736_ENST00000398881|hu_mus|hu_hu_hu_mus_False|28_28 (ssRNA)
# RNA: B8 RNA with A98G, A100G, A102G, A103U, G104C, U105A, G106A
# B11: chr6:41757443:41757444:+_ENSG00000214736_ENST00000398881|hu_mus|hu_hu_hu_mus_False|58_58 (ssRNA)
# RNA: GGGAGUUCUACAGUCCGACGAUCGAACCGUGCAGAGGCAACAUCUCAGCCGACACUGGGGGAUGGGGGGGCAGUGGGAAACUAGGCAGGCAAGGAGAGGGAGUCAACUUCAGCUGCCACUCAGGUAGGAUCUUGUGGUCACAGCAACAGAGGAUUGAGCAUCA
# B12: chr7:133639990:133639991:-_ENSMUSG00000032637_ENSMUST00000167759|mus_hu|FALSE|FALSE (ssRNA)
# RNA: GGGAGUUCUACAGUCCGACGAUCGGUAGAGAGUUCUUUUACAUCUGUGGGGGCCAGGGAGAUCUUUGGAGAAGCUGGAGAAAUGGAGCCCACUCCAGGAUCUGAGACUGAUGAGGUCACAGGGAUGGAGGCUGAAGAGGUUGGCAACAGAGGAUUGAGCAUCA
# B13: 66332798_66333947_12362_CDS_ENSMUSG00000038664_ENSMUST00000042824|mouse|control|control (ssRNA)
# RNA: GGGAGUUCUACAGUCCGACGAUCUUCACCACUUUCUGUCAAGGCCAUUGAGUGCCCAUCUGAGCCACAGGAAGUCACCAGCUGGGUCACCACAAAACCUUGUAGGGCUGAAAUCACAGUCAGCACAUGAAGGUCGUCUGAAUUCAACAGAGGAUUGAGCAUCA
# B14: chr6:41757443:41757444:+_ENSG00000214736_ENST00000398881|hu_mus|hu_hu_hu_mus_False|18_28 (ssRNA)
# RNA: GGGAGUUCUACAGUCCGACGAUCGAACCGUGCAGAGGCAACAUCUCAGCCGACACUGGGGGAUGGGGGGGCAGUGGGGGGGGGUUCAGGCAAGGAGAGGGAGUCAACCCAUCUGAAUCAAACUUCAGGAUCUUGUGGUCACAGCAACAGAGGAUUGAGCAUCA
# B15: chr10:77750680:77750681:-_ENSMUSG00000001211_ENSMUST00000139282|mus_hu|FALSE|FALSE (ssRNA)
# RNA: GGGAGUUCUACAGUCCGACGAUCGCGGCGGUAGAGCUGCUUGCUGACCGGCCAGAGCGCCAGCGUGCACAGCUGGACGAAGUUGAUGACCAGACCACUCACCACGAAGACAAAGCCGACCAGCAGGUGCAGCACGAACUGGGUCAACAGAGGAUUGAGCAUCA
# B16: chr6:41757443:41757444:+_ENSG00000214736_ENST00000398881|hu_mus|hu_hu_hu_mus_False|1_38 (ssRNA)
# RNA: GGGAGUUCUACAGUCCGACGAUCGAACCGUGCAGAGGCAACAUCUCAGCCGACACUGGGGGAUGGGGGGGCAGUGGGGGGGGGUUCAGGCAAGGAGAAGAAAAGUGCUUCAGCUGCCACUCAGGUAGGAUCUUGUGGGGCACACAACAGAGGAUUGAGCAUCA
# B17: chr10:127876205:127876206:+_ENSMUSG00000025373_ENSMUST00000096386|mus_mus|FALSE|FALSE (ssRNA)
# RNA: GGGAGUUCUACAGUCCGACGAUCGGGGCCACCGAGGCAACACAGACACCCUCUUGAGGCAGUGCCGUUCUGGAUCAGCAGAGCCAGACAGCAGCUUCCUGCUGAGUGUACGAACACCAGUGCUCUCACGCCCACCCCUUCCUUCAACAGAGGAUUGAGCAUCA
# B18: chr15:43699750:43699751:-_ENSG00000067369_ENST00000382044|hu_hu|motif|central (ssRNA)
# RNA: GGGAGUUCUACAGUCCGACGAUCACACUUCAGCACCGAGGCUGGGCAUGAGGGGUCCGUCACCACCACAUCAAAUACCCCGGAAGCAAUAUCUUUGUUAUGGGCACUUGAAUGGUGCUGCUUCACAGAGGCUGCACCACCAGUCAACAGAGGAUUGAGCAUCA
# B19: 112904347_112904467_7746_CDS_ENSMUSG00000036862_ENSMUST00000078482|mouse|control|control (ssRNA)
# RNA: GGGAGUUCUACAGUCCGACGAUCUGUGGCCUCCAGGGUGAGCAGGGUGGAACCAGGGGGCAAAUCUUCAGACACAGCAACACGGUAGUGUGGCAAUGUGAAGCUUGGGGCAUGGUCAUUCUGGUCCUUCAGCUGCACAUGCACCAACAGAGGAUUGAGCAUCA
# B20: chrX:40988281:40988282:+_ENSG00000124486_ENST00000378308|hu_mus|FALSE|FALSE (ssRNA)
# RNA: GGGAGUUCUACAGUCCGACGAUCUUCAAUCUGUGGAGGAGCAUCACCUUGACCUUGCUCAUCAGGAGGAGUUGCAGGGGAAUUUUCAUUGGACGAAUCAGGCGAUGAAGUCUGAUUCUGUUGGAGGGGGGGCUGAGACUGUCCCAACAGAGGAUUGAGCAUCA
# B21: chr6:17872010:17872011:+_ENSMUSG00000029534_ENSMUST00000127322|mus_mus|motif|central (ssRNA)
# RNA: GGGAGUUCUACAGUCCGACGAUCUCACUGUCUCCUCUCUUCAGGAUGUGUUCUGGUGGGAGGAUUAAGCUUUUCAUUUCGGGUAGAUAUUUUGGCACGUGUGGAUUAAAUUCCACAGCUCUGUGGAUGGCUUCUACUGCAUUCCAACAGAGGAUUGAGCAUCA
# B22: chr9:37441256:37441257:-_ENSG00000168795_ENST00000307750|hu_hu|FALSE|FALSE (ssRNA)
# RNA: GGGAGUUCUACAGUCCGACGAUCAGGCCCAGCCUCUGGACUCAACAAAUAGGGGGCCUCACUCUCCAGCCUGCAGUCACUAGUGGUGUUUGGAAUAUUAUCAUCAUUGUUCUGAUUUGCAGUAAAGUUAUUUCCUCUGCUCUUCAACAGAGGAUUGAGCAUCA
# Molecular target: T1, UNK ZnF1-3
# Assay: nsRBNS (natural sequence RNA bind-n-seq); RBNS binding buffer (assumed for nsRBNS): 25 mM Tris pH 7.5, 150 mM KCl, 3 mM MgCl2, 0.01% Triton X-100, 500 ug/ml BSA, 20 U/ml SUPERase-In, 4 C; UNK is unkempt and MSI1 is Musashi-1; names of the RNAs are library labels; protein concentration not given here; high values mean tight binding
row,Binder,binding signal
1,B1,0.53 enrichment R
2,B2,0.908 enrichment R
3,B3,0.836 enrichment R
4,B4,1.24 enrichment R
5,B5,0.736 enrichment R
6,B6,0.897 enrichment R
7,B7,1.49 enrichment R
8,B8,3.96 enrichment R
9,B9,3.16 enrichment R
10,B10,5.01 enrichment R
11,B11,2.2 enrichment R
12,B12,2.03 enrichment R
13,B13,0.824 enrichment R
14,B14,5.1 enrichment R
15,B15,0.809 enrichment R
16,B16,4.72 enrichment R
17,B17,1.13 enrichment R
18,B18,0.852 enrichment R
19,B19,1.43 enrichment R
20,B20,1.31 enrichment R
21,B21,0.937 enrichment R
22,B22,0.924 enrichment R
